Measurements taken from PubChem BioAssay (NCI).
This is part of a sample that, as a whole, favours compounds with a hit. Of some 83,000 tested, about 20% had one in any assay.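 Interpretation: 100, growth as untreated; towards 0, rising growth inhibition; 0, no net growth; 0 to -100, cell death. Compounds scoring below 10 were considered active.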 Active and inactive are the calls of the source.

Tests used:
Test in all cases: NCI-60 one-dose screen, 48 h (100 = growth as untreated, 0 = no growth, -100 = all killed)
Conditions in all cases: 10 µM
SR leukemia = system: SR leukemia
RPMI-8226 leukemia = system: RPMI-8226 leukemia
OVCAR-8 ovarian = system: OVCAR-8 ovarian
OVCAR-5 ovarian = system: OVCAR-5 ovarian
OVCAR-4 ovarian = system: OVCAR-4 ovarian
SK-OV-3 ovarian = system: SK-OV-3 ovarian
OVCAR-3 ovarian = system: OVCAR-3 ovarian
HS 578T breast = system: HS 578T breast
NCI/ADR-RES ovarian = system: NCI/ADR-RES ovarian
T-47D breast = system: T-47D breast
BT-549 breast = system: BT-549 breast
MDA-MB-435 melanoma = system: MDA-MB-435 melanoma
SW-620 colon = system: SW-620 colon
MCF7 breast = system: MCF7 breast
HCC-2998 colon = system: HCC-2998 colon
KM12 colon = system: KM12 colon
HCT-116 colon = system: HCT-116 colon
IGROV1 ovarian = system: IGROV1 ovarian

Measured: growth

COC(=O)c1cc2oc(/C=C3/SC(=S)N(N)C3=O)cc2n1Cc1ccccc1
active: RPMI-8226 leukemia -4.46% | HS 578T breast -27.4% | SW-620 colon -43.3%
inactive: SR leukemia 20.8% | OVCAR-8 ovarian 31.1% | OVCAR-5 ovarian 72.6% | OVCAR-4 ovarian 51% | SK-OV-3 ovarian 98.2% | OVCAR-3 ovarian 55% | NCI/ADR-RES ovarian 52.5% | T-47D breast 75.6% | BT-549 breast 36.5% | MDA-MB-435 melanoma 19.2% | MCF7 breast 21% | HCC-2998 colon 80.2% | KM12 colon 58.9%

OCCn1cccn1
inactive: SR leukemia 101% | RPMI-8226 leukemia 98.2% | OVCAR-8 ovarian 116% | OVCAR-5 ovarian 107% | OVCAR-4 ovarian 117% | SK-OV-3 ovarian 104% | OVCAR-3 ovarian 104% | HS 578T breast 111% | NCI/ADR-RES ovarian 97.5% | T-47D breast 102% | BT-549 breast 110% | MDA-MB-435 melanoma 102% | SW-620 colon 101% | MCF7 breast 116% | HCT-116 colon 110% | HCC-2998 colon 97.1% | KM12 colon 102%

COc1ccc2c(c1)C(=O)/C(=C/c1cccc(OCC(=O)c3ccc([N+](=O)[O-])cc3)c1)CO2
active: SR leukemia -64.1% | RPMI-8226 leukemia -50.5% | OVCAR-8 ovarian 2.15% | HS 578T breast -26.8% | NCI/ADR-RES ovarian -29.2% | BT-549 breast -34.5% | SW-620 colon -89% | MCF7 breast -35.9% | HCT-116 colon -74.2% | KM12 colon -87.9%
inactive: OVCAR-5 ovarian 57.3% | OVCAR-4 ovarian 74% | SK-OV-3 ovarian 90.7% | OVCAR-3 ovarian 58.4% | T-47D breast 50.3% | MDA-MB-435 melanoma 24.4%

CC(C)(O)CCl
inactive: SR leukemia 111% | RPMI-8226 leukemia 113% | OVCAR-8 ovarian 102% | OVCAR-5 ovarian 108% | OVCAR-4 ovarian 129% | SK-OV-3 ovarian 119% | OVCAR-3 ovarian 114% | HS 578T breast 96% | NCI/ADR-RES ovarian 108% | T-47D breast 116% | BT-549 breast 116% | MDA-MB-435 melanoma 102% | SW-620 colon 99.5% | MCF7 breast 100% | HCT-116 colon 110% | HCC-2998 colon 109% | KM12 colon 107%

COc1cccc2ccc(CC(O)(c3ccccc3)c3ccccc3)nc12
inactive: SR leukemia 82.3% | RPMI-8226 leukemia 90.7% | OVCAR-8 ovarian 91.5% | OVCAR-5 ovarian 115% | OVCAR-4 ovarian 51.2% | SK-OV-3 ovarian 93.3% | OVCAR-3 ovarian 80.3% | HS 578T breast 103% | NCI/ADR-RES ovarian 94.4% | T-47D breast 43.7% | BT-549 breast 94.1% | MDA-MB-435 melanoma 106% | SW-620 colon 98.7% | MCF7 breast 24.6% | HCT-116 colon 77.1% | HCC-2998 colon 97.1% | KM12 colon 67.3%

O=C(CSc1nccc(Nc2cccc3ccccc23)n1)c1ccc(Cl)cc1
inactive: SR leukemia 90.9% | RPMI-8226 leukemia 80% | OVCAR-8 ovarian 92.3% | OVCAR-5 ovarian 87.4% | OVCAR-4 ovarian 98.7% | SK-OV-3 ovarian 86.4% | IGROV1 ovarian 69% | OVCAR-3 ovarian 99.5% | HS 578T breast 99.7% | T-47D breast 76.1% | BT-549 breast 102% | MDA-MB-435 melanoma 101% | SW-620 colon 92.7% | MCF7 breast 99.5% | HCT-116 colon 67.5% | KM12 colon 94.7%

COc1ccc(C2CC(c3cccs3)=NN2c2ccc(S(N)(=O)=O)cc2)cc1 (centres undefined)
inactive: SR leukemia 83% | RPMI-8226 leukemia 61.2% | OVCAR-8 ovarian 84.4% | OVCAR-5 ovarian 95.4% | OVCAR-4 ovarian 107% | SK-OV-3 ovarian 88.5% | OVCAR-3 ovarian 92.5% | HS 578T breast 97.4% | NCI/ADR-RES ovarian 77.4% | T-47D breast 85.1% | BT-549 breast 99.7% | MDA-MB-435 melanoma 82% | SW-620 colon 100% | MCF7 breast 75% | HCT-116 colon 70.7% | HCC-2998 colon 92.5% | KM12 colon 91.5%

CC1=NN(C(=O)c2nn(-c3ccc(Cl)cc3)cc2O)C(=O)C1
inactive: RPMI-8226 leukemia 13.7% | OVCAR-8 ovarian 29.4% | OVCAR-5 ovarian 63.5% | OVCAR-4 ovarian 29.9% | SK-OV-3 ovarian 34% | IGROV1 ovarian 34.8% | HS 578T breast 31.8% | T-47D breast 48.5% | MDA-MB-435 melanoma 59.8% | SW-620 colon 46.3% | MCF7 breast 52.4% | HCT-116 colon 28.5% | HCC-2998 colon 54.1% | KM12 colon 49%
active: SR leukemia -39.3% | OVCAR-3 ovarian -6.37%

COc1cc(NC(=O)C2=C(N3CCOCC3)/C(=C/c3ccc(Cl)cc3)CC2)cc(OC)c1OC
inactive: SR leukemia 35.1% | RPMI-8226 leukemia 33.2% | OVCAR-8 ovarian 72.7% | OVCAR-5 ovarian 103% | OVCAR-4 ovarian 83.2% | SK-OV-3 ovarian 114% | OVCAR-3 ovarian 85.9% | HS 578T breast 95.2% | NCI/ADR-RES ovarian 72.5% | T-47D breast 71.1% | BT-549 breast 103% | MDA-MB-435 melanoma 75.3% | SW-620 colon 100% | MCF7 breast 73.3% | HCT-116 colon 65.7% | KM12 colon 97.3%

C=CCSC(CC)(CC)C(=O)NC
inactive: SR leukemia 99.3% | RPMI-8226 leukemia 101% | OVCAR-8 ovarian 105% | OVCAR-5 ovarian 104% | OVCAR-4 ovarian 109% | SK-OV-3 ovarian 105% | IGROV1 ovarian 113% | OVCAR-3 ovarian 112% | HS 578T breast 106% | T-47D breast 102% | MDA-MB-435 melanoma 109% | SW-620 colon 103% | MCF7 breast 94.6% | HCT-116 colon 94% | HCC-2998 colon 102% | KM12 colon 104%

CCOC(=O)Cn1c(=O)c2sc3ncccc3c2n2nnc(-c3ccccc3)c12
inactive: SR leukemia 93.5% | RPMI-8226 leukemia 94.7% | OVCAR-8 ovarian 102% | OVCAR-5 ovarian 105% | OVCAR-4 ovarian 101% | SK-OV-3 ovarian 94% | OVCAR-3 ovarian 120% | HS 578T breast 112% | NCI/ADR-RES ovarian 105% | T-47D breast 94.3% | BT-549 breast 98.2% | MDA-MB-435 melanoma 104% | SW-620 colon 119% | MCF7 breast 79.8% | HCT-116 colon 91.5% | HCC-2998 colon 114% | KM12 colon 114%

CC(=O)C1N=NCC1c1ccccc1 (centres undefined)
inactive: SR leukemia 111% | RPMI-8226 leukemia 110% | OVCAR-8 ovarian 111% | OVCAR-5 ovarian 98.9% | OVCAR-4 ovarian 106% | SK-OV-3 ovarian 103% | OVCAR-3 ovarian 110% | HS 578T breast 90% | NCI/ADR-RES ovarian 104% | T-47D breast 104% | BT-549 breast 105% | MDA-MB-435 melanoma 108% | SW-620 colon 101% | MCF7 breast 95.7% | HCT-116 colon 100% | HCC-2998 colon 102% | KM12 colon 102%

C=CCNCCN1C(=O)c2ccc3c4c(ccc(c24)C1=O)C(=O)N(CCNCC=C)C3=O
inactive: RPMI-8226 leukemia 13.5% | BT-549 breast 21.8%
active: SR leukemia -8.69% | OVCAR-8 ovarian -24% | OVCAR-5 ovarian -52% | OVCAR-4 ovarian -97.5% | SK-OV-3 ovarian -38.6% | OVCAR-3 ovarian -22.5% | HS 578T breast 1.35% | NCI/ADR-RES ovarian -12.9% | T-47D breast -51.5% | MDA-MB-435 melanoma -85.2% | SW-620 colon -50.3% | MCF7 breast -60.1% | HCT-116 colon -23% | HCC-2998 colon -81.2% | KM12 colon -53.7%

O=C(COc1cccc(/C=C2\CSc3ccccc3C2=O)c1)c1ccc(Cl)cc1
inactive: OVCAR-5 ovarian 19.5% | OVCAR-4 ovarian 80.9% | SK-OV-3 ovarian 104% | OVCAR-3 ovarian 57.5% | T-47D breast 57.8%
active: SR leukemia -60.7% | RPMI-8226 leukemia -64.5% | OVCAR-8 ovarian -4.69% | HS 578T breast -25.5% | NCI/ADR-RES ovarian 7.16% | BT-549 breast -77.5% | MDA-MB-435 melanoma -14.8% | SW-620 colon -100% | MCF7 breast -89.2% | HCT-116 colon -57.8% | KM12 colon -80.3%

CSc1ccc(-c2cc(-c3ccc(NC(=O)CCCN4CCCC4)cc3)nc(-c3ccc(NC(=O)CCCN4CCCC4)cc3)c2)cc1
active: MCF7 breast -86.4%
inactive: SR leukemia 32.2% | RPMI-8226 leukemia 73.2% | OVCAR-8 ovarian 76.4% | OVCAR-5 ovarian 72.3% | OVCAR-4 ovarian 67.3% | SK-OV-3 ovarian 75.2% | OVCAR-3 ovarian 63.4% | HS 578T breast 55% | NCI/ADR-RES ovarian 95.5% | T-47D breast 102% | BT-549 breast 77.6% | MDA-MB-435 melanoma 79.7% | SW-620 colon 67.6% | HCT-116 colon 80.4% | HCC-2998 colon 86.3% | KM12 colon 24.6%

O=[N+]([O-])c1ccc2ncccc2c1Cl
active: SR leukemia 7.28% | MDA-MB-435 melanoma -36.9% | HCT-116 colon 5.31% | KM12 colon -7.28%
inactive: RPMI-8226 leukemia 38.7% | OVCAR-8 ovarian 18.6% | OVCAR-5 ovarian 85.3% | OVCAR-4 ovarian 90.2% | SK-OV-3 ovarian 63.6% | OVCAR-3 ovarian 40.7% | HS 578T breast 67% | NCI/ADR-RES ovarian 29.2% | T-47D breast 68.7% | BT-549 breast 43.6% | SW-620 colon 14.5% | MCF7 breast 13.4% | HCC-2998 colon 106%

COc1cc(-c2nn(-c3cccc(NC(=O)NCCNC(=O)c4cccc(C(F)(F)F)c4)c3)cc2-c2ccncc2)ccc1Cl
active: MDA-MB-435 melanoma -41.6%
inactive: SR leukemia 10.4% | RPMI-8226 leukemia 21.4% | OVCAR-8 ovarian 44.1% | OVCAR-5 ovarian 85.1% | OVCAR-4 ovarian 49.4% | SK-OV-3 ovarian 49.9% | IGROV1 ovarian 57.3% | OVCAR-3 ovarian 16.2% | HS 578T breast 24.1% | T-47D breast 52.7% | BT-549 breast 14.2% | MCF7 breast 12.7% | HCT-116 colon 24.4% | HCC-2998 colon 67.3% | KM12 colon 18.9%

COc1ccc2nc3cc(Cl)ccc3c(N)c2c1
active: SR leukemia -39.1% | RPMI-8226 leukemia -1.72% | OVCAR-8 ovarian -44.4% | OVCAR-5 ovarian -91.8% | OVCAR-4 ovarian -98% | SK-OV-3 ovarian -97.7% | IGROV1 ovarian -33% | OVCAR-3 ovarian -93.7% | NCI/ADR-RES ovarian -97.2% | T-47D breast -82% | BT-549 breast -95.6% | MDA-MB-435 melanoma -74.2% | SW-620 colon -70.2% | HCT-116 colon -99.2% | HCC-2998 colon -99% | KM12 colon -84.3%

CC(C1=C(CN(C(=O)Cc2cn(-c3ccccc3)nc2-c2ccc(Cl)cc2)C(C)C)Cc2ccccc21)c1ccccn1 (centres undefined)
inactive: SR leukemia 37.4% | RPMI-8226 leukemia 36.5% | OVCAR-8 ovarian 81.7% | OVCAR-5 ovarian 85% | OVCAR-4 ovarian 54.8% | SK-OV-3 ovarian 65.4% | OVCAR-3 ovarian 62.4% | HS 578T breast 80.7% | NCI/ADR-RES ovarian 61.1% | T-47D breast 40.6% | BT-549 breast 88% | MDA-MB-435 melanoma 70.1% | SW-620 colon 75.8% | MCF7 breast 41.2% | HCT-116 colon 31.9% | HCC-2998 colon 68% | KM12 colon 54.8%
